“And” between values parts separate entries of the source, which are not always exact repeats. Identical values can stand only once. Out of some 5,500 compounds screened, about 2,000 (36%) were called active. Another 18% or so got no clear call; they are omitted. Rule as the data show it: active = normalized growth mostly below about 0.91 (no sharp cut-off); inconclusive = no clear call, values can overlap the other calls; inactive = mostly above about 0.92. This is one part of the list.
Assay: chemical genetic growth profiling, strain panel (AID 1159580);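 also: tested at 20 µM; growth read once vehicle control cultures reached saturation at 30 °C; 1 = growth at the plate median or of vehicle wells; lower values mean less growth of the strain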
Details: S. cerevisiae deletion strains, growth OD

Measured: normalized growth

NCCCCC(=O)O
inactive: locus YAL013W, strain DEP1, hits give low values 1.03 | locus YAL021C, strain ccr4, hits give low values 1.01 | locus YAL026C, strain drs2, hits give low values 1.02 | locus YAL030W, strain snc1, hits give low values 1.01 | locus YAL040C, strain CLN3, hits give low values 1.01 | locus YBL061C, strain skt5, hits give low values 1.02 | locus YBR009C, strain hhf1, hits give low values 1.02 | locus YBR021W, strain FUR4, hits give low values 0.976 | locus YBR023C, strain chs3, hits give low values 1.02 | locus YBR171W, strain sec66, hits give low values 1.02 | locus YBR229C, strain ROT2, hits give low values 1.02 | locus YBR231C, strain swc5, hits give low values 1.02 | locus YBR279W, strain paf1, hits give low values 1.01 | locus YCL011C, strain gbp2, hits give low values 1.02 | locus YCL016C, strain dcc1, hits give low values 1.01 | locus YCL029C, strain bik1, hits give low values 0.998 | locus YCL061C, strain MRC1 (second series), hits give low values 1 | locus YCL069W, strain vba3, hits give low values 1.01 | locus YCR088W, strain abp1, hits give low values 1.02 | locus YDL005C, strain med2, hits give low values 1.02 | locus YDL035C, strain GPR1, hits give low values 1.02 | locus YDL040C, strain nat1, hits give low values 1.02 | locus YDL074C, strain BRE1, hits give low values 1.04 | locus YDL101C, strain DUN1, hits give low values 1.03 | locus YDL134C, strain PPH21, hits give low values 1.02 | locus YDL185W, strain tfp1, hits give low values 0.995 | locus YDL192W, strain arf1, hits give low values 0.992 | locus YDR001C, strain nth1, hits give low values 1.01 | locus YDR069C, strain doa4, hits give low values 1.02 | locus YDR101C, strain arx1, hits give low values 0.985 | locus YDR137W, strain rgp1, hits give low values 1.02 | locus YDR150W, strain NUM1, hits give low values 1.03 | locus YDR159W, strain sac3, hits give low values 1.03 | locus YDR162C, strain NBP2, hits give low values 1.04 | locus YDR195W, strain ref2 1.01 | locus YDR297W, strain sur2, hits give low values 1.02 | locus YDR318W, strain mcm21, hits give low values 0.992 | locus YDR334W, strain swr1, hits give low values 1.01 | locus YDR335W, strain msn5, hits give low values 1.01 | locus YDR388W, hits give low values 0.986 | locus YDR392W, strain spt3, hits give low values 1.01 | locus YDR502C, strain sam2, hits give low values 1 | locus YEL003W, strain gim4, hits give low values 1.01 | locus YEL037C, strain rad23, hits give low values 1 | locus YEL061C, strain CIN8 (second series), hits give low values 1.01 | locus YEL061C, strain CIN8, hits give low values 1.01 | locus YER002W, strain NOP16, hits give low values 1 | locus YER015W, strain faa2, hits give low values 1.02 | locus YER016W, strain bim1, hits give low values 1.02 | locus YER110C, hits give low values 0.977 | locus YER111C, strain swi4, hits give low values 1.03 | locus YER155C, strain BEM2 (second series), hits give low values 1.04 | locus YER155C, strain BEM2, hits give low values 1.03 | locus YER167W, strain BCK2, hits give low values 1.03 | locus YFR010W, strain ubp6, hits give low values 1.01 | locus YGL078C, strain dbp3, hits give low values 0.989 | locus YGL086W, strain mad1, hits give low values 0.993 | locus YGL167C, strain pmr1, hits give low values 1.03 | locus YGL173C, strain kem1, hits give low values 1.02 | locus YGL227W, strain vid30, hits give low values 1.02 | locus YGL240W, strain doc1, hits give low values 1.03 | locus YGL248W, strain PDE1, hits give low values 1.03 | locus YGL253W, strain hxk2, hits give low values 1.01 | locus YGR078C, strain PAC10, hits give low values 1.03 | locus YGR135W, strain pre9, hits give low values 0.985 | locus YGR229C, strain SMI1, hits give low values 1.02 and 1.01 | locus YGR252W, strain gcn5, hits give low values 0.917 | locus YHR013C, strain ard1, hits give low values 1.04 | locus YHR027C, strain rpn1, hits give low values 1.01 | locus YHR030C, strain SLT2, hits give low values 1.02 and 0.975 | locus YHR079C, strain IRE1 (second series), hits give low values 0.992 | locus YHR079C, strain IRE1, hits give low values 0.961 | locus YHR094C, strain hxt1, hits give low values 1 | locus YHR129C, strain ARP1, hits give low values 1.02 | locus YHR142W, strain chs7, hits give low values 1.03 | locus YHR200W, strain rpn10, hits give low values 1.01 | locus YIL066C, strain RNR3, hits give low values 1.02 | locus YIL073C, strain SPO22, hits give low values 1.02 | locus YIL125W, strain kgd1, hits give low values 0.994 | locus YIR030C, strain dcg1, hits give low values 0.998 | locus YJL092W, strain hpr5, hits give low values 1.02 | locus YJL095W, strain BCK1 (second series), hits give low values 1.03 | locus YJL095W, strain BCK1, hits give low values 1.02 and 0.979 | locus YJL115W, strain asf1, hits give low values 1.02 | locus YJL129C, strain trk1, hits give low values 1.03 | locus YJL134W, strain LCB3, hits give low values 1.02 | locus YJL154C, strain vps35, hits give low values 1.02 | locus YJL164C, strain tpk1, hits give low values 1.02 | locus YJL166W, strain qcr8, hits give low values 1.02 | locus YJL168C, strain set2, hits give low values 0.991 | locus YJL187C, strain SWE1 (second series), hits give low values 1.02 | locus YJR043C, strain POL32, hits give low values 1.03 | locus YJR066W, strain TOR1, hits give low values 0.902 | locus YJR075W, strain HOC1, hits give low values 1.03

From PubChem BioAssay AID1159580 (chemical genetic matrix, 2015)
